Set-up in all cases: scale not given: direction of the effect not stated beside the values
For test [1], the target named is Protein translocase subunit SecA (Escherichia coli (strain K12)) (UniProt P10408). Briefly: Assay to Identify E. coli SecA ATPase Inhibitors. It is filed as functional. The note with it: 30 µM.
In test [2] the target is T1, Ubiquitin-activating enzyme e1, putative (Leishmania donovani (strain BPK282A1)) (UniProt E9BSI1).
T1 sequence (whole entry): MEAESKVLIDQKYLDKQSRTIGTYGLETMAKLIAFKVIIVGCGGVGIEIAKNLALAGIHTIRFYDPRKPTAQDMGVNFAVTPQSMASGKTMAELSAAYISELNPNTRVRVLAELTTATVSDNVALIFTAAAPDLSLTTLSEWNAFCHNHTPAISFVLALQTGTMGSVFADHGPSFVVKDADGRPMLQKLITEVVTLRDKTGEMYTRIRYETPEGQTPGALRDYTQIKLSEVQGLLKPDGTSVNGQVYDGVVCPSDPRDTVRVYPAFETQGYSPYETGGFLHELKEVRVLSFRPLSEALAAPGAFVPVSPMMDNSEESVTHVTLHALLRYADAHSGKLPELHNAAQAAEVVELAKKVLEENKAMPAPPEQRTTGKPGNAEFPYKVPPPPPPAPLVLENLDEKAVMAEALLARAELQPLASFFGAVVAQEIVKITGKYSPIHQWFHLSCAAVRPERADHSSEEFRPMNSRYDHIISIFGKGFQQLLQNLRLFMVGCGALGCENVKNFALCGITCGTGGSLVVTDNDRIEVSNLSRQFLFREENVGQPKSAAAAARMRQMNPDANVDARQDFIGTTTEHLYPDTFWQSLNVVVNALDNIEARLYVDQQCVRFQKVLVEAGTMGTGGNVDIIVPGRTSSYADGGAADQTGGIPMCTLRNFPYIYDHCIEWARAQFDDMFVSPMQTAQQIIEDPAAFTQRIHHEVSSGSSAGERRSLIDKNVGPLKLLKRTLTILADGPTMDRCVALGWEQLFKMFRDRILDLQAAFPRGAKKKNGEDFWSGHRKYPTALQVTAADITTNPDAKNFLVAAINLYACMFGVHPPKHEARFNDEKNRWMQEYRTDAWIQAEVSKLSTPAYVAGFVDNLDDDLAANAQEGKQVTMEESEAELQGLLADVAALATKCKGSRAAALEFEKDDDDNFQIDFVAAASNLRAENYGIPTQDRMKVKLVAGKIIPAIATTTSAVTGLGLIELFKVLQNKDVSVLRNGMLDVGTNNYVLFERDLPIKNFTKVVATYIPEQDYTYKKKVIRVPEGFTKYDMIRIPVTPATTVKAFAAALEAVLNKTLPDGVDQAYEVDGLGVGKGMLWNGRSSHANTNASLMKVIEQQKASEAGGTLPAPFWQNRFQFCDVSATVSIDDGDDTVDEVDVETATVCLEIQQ
Briefly: Leishmania donovani Ubiquitin Activating Enzyme (LdE1). It counts as functional. The following applies: 30 µM.

Test [3] concerns the target AMP-activated protein kinase, AMPK (Homo sapiens) (UniProt P54646+O43741+P54619+Q9UGJ0+Q9Y478+Q13131+Q9UGI9). Briefly: AMP-dependent Kinase enzyme assay. An in vitro enzyme assay that detects ADP turnover that is directly proportional to AMPK activity. This uses naive AMPK that is activated during the assay with MK-8722. It counts as functional. The note with it: 30 µM.

Test [4] concerns the target Sialic acid-binding Ig-like lectin 9 (Homo sapiens) (UniProt Q9Y336). Briefly: Hs-Siglec9 ALPHAscreen SOP 20170721. The note with it: 10 µM. A general note: In Alpha technology, singlet oxygen from a donor bead excites a nearby acceptor bead.
In test [5] the test system is Trypanosoma cruzi. The test is described as follows: Trypanosoma cruzi phosphomannomutase and mannose-1-phosphate guanylyltransferase assay. It counts as functional. The note with it: 10 µM.
The target of test [6] is T2, Arginase-2, mitochondrial (Homo sapiens) (UniProt P78540).
T2 sequence (whole entry): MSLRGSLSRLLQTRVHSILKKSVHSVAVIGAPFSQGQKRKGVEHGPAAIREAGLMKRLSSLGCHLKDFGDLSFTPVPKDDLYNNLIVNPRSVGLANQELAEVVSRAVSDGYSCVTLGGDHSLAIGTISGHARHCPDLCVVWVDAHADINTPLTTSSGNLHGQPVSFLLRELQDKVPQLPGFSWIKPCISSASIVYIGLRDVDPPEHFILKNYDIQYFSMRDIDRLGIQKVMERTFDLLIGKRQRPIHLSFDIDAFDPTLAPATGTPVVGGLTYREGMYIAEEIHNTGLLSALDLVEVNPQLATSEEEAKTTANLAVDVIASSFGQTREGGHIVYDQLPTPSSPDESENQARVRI
The test is described as follows: in vitro enzyme assay to detect the production of urea directly proportional to the activity of Arginase II. Also: in the data most compounds retested in dose-response had high values. It counts as functional. The note with it: 33.3 µM.

Test [7] deals with T3, Proteasome subunit beta (Trypanosoma cruzi) (UniProt O96673).
T3 sequence (whole entry): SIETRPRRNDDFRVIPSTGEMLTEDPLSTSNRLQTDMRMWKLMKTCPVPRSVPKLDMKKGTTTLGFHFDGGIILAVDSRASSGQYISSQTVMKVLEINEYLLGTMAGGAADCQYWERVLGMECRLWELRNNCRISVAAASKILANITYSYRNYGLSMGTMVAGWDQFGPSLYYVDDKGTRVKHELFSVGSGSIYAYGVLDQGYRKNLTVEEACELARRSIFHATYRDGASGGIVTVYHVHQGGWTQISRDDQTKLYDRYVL
The test is described as follows: Trypanosoma cruzi proteasome chymotrypsin-like activity (TcProtChymo) assay. Also: in the data most compounds retested in dose-response had high values. It is filed as functional. The note with it: 9.37 µM.

The species named for test [8] is Homo sapiens. Briefly: To identify inhibition of the IFN signalling (Jak-Stat) pathway via expression of an eGFP reporter gene under the control of an IFN-stimulated response element (ISRE) containing MxA promoter. It is filed as functional. The following applies: 30 µM. In general terms: Reporter assays use an easily measured gene product as a stand-in for the process of interest.

Test [9] addresses T4, Tyrosyl-tRNA synthetase, putative (Trypanosoma cruzi (strain CL Brener)) (UniProt Q4DSP6).
T4 sequence (whole entry): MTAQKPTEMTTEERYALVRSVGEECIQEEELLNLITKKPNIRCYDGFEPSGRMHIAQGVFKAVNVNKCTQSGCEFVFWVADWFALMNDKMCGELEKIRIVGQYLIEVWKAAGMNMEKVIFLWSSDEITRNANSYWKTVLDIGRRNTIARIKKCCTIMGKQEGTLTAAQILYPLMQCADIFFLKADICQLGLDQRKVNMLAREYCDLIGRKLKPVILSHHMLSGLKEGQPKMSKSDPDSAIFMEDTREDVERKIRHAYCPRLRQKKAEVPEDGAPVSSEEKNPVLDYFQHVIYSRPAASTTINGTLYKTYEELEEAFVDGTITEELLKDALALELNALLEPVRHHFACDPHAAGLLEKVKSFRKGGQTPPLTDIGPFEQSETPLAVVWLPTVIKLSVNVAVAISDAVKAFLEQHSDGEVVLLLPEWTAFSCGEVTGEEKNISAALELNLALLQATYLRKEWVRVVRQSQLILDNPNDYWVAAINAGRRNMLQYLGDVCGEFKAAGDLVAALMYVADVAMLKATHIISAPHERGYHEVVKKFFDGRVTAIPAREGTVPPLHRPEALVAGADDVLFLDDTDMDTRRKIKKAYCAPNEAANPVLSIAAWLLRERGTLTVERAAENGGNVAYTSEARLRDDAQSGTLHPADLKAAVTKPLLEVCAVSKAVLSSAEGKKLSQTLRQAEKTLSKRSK
The test is described as follows: Trypanosoma cruzi tyrosyl tRNA synthetase (TcYRS) _High Tyrosine SOP. Also: in the data most compounds retested in dose-response had high values. It counts as functional. The note with it: 30 µM.

Test [10] deals with T4, Tyrosyl-tRNA synthetase, putative (Trypanosoma cruzi (strain CL Brener)). The test is described as follows: Trypanosoma cruzi tyrosyl tRNA synthetase (TcYRS) SOP. It is filed as functional. The note with it: 30 µM.
Test [11] addresses Chromo domain-containing protein 1 (Saccharomyces cerevisiae (strain ATCC 204508 / S288c) (Baker's yeast)) (UniProt P32657). Briefly: ScCHD-1 Enzyme Inhibition Assay. Also: in the data most compounds retested in dose-response had high values. It counts as functional. The note with it: 30 µM.

The record followed here is ChEMBL document CHEMBL3988442, “University of Dundee, Small-Polar-MMV Screening Library” (2021).

For some of these results: Results with a measured potency or affinity are listed apart.

Sequence of Chromo domain-containing protein 1 (Saccharomyces cerevisiae (strain ATCC 204508 / S288c) (Baker's yeast)) (P32657 whole entry, the tested form may be a part): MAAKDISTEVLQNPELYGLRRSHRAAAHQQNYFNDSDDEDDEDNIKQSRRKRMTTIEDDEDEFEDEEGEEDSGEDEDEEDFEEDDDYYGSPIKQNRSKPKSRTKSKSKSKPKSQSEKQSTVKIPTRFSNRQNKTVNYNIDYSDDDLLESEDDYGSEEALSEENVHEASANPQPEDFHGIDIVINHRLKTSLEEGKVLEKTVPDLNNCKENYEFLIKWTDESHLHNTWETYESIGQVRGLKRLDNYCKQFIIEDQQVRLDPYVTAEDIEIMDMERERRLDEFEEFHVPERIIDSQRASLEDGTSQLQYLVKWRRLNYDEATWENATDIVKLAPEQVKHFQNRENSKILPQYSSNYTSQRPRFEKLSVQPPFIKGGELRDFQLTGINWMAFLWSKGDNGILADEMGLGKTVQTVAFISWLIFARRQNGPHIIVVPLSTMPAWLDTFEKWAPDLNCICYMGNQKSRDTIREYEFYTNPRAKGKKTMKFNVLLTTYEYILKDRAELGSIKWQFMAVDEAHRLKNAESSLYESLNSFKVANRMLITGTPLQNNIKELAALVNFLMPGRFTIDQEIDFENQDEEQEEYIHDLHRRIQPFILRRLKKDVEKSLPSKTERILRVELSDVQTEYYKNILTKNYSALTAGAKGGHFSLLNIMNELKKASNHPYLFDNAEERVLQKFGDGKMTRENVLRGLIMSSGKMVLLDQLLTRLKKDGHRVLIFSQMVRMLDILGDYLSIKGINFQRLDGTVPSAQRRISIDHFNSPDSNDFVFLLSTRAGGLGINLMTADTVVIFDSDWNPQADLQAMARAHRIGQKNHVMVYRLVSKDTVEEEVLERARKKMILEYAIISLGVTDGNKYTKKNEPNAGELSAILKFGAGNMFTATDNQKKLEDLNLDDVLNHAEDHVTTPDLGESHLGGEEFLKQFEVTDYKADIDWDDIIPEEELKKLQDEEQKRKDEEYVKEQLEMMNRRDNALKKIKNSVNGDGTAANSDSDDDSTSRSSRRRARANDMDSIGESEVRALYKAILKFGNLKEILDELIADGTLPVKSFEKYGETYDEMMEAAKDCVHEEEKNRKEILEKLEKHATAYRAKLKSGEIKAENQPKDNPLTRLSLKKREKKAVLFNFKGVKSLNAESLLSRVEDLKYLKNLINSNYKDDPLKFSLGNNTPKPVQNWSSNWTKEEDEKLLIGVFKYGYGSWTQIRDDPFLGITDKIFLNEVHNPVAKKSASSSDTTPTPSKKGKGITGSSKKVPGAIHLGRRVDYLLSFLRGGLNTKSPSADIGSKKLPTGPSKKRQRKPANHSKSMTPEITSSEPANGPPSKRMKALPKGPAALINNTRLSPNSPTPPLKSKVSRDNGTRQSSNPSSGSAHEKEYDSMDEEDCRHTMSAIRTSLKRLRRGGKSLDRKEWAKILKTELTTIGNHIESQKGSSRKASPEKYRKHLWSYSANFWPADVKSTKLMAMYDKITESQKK
Sequence of Protein translocase subunit SecA (Escherichia coli (strain K12)) (P10408 whole entry): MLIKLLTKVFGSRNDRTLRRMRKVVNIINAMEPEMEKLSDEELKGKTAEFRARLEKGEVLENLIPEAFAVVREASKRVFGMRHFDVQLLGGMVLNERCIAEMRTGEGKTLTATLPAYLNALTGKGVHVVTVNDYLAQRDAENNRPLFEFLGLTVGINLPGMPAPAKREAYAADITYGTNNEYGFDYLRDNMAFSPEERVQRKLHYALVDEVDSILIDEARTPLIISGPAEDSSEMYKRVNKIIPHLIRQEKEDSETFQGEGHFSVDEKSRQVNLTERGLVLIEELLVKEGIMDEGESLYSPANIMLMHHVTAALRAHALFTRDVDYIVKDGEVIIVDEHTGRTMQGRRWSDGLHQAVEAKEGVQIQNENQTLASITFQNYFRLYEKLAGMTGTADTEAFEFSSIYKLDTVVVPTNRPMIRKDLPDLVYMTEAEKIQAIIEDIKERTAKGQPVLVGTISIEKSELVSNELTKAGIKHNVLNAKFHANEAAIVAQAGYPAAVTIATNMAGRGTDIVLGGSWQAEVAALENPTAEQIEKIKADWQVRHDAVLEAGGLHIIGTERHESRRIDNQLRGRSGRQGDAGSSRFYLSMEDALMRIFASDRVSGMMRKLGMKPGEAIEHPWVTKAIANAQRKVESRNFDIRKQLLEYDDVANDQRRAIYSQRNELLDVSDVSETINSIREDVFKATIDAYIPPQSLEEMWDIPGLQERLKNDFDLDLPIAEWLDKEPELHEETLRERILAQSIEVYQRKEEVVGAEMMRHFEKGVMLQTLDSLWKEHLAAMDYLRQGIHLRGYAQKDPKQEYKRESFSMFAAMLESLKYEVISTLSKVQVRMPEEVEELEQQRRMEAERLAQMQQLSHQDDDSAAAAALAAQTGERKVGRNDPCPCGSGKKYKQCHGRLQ
Sequence of Sialic acid-binding Ig-like lectin 9 (Homo sapiens) (Q9Y336 whole entry): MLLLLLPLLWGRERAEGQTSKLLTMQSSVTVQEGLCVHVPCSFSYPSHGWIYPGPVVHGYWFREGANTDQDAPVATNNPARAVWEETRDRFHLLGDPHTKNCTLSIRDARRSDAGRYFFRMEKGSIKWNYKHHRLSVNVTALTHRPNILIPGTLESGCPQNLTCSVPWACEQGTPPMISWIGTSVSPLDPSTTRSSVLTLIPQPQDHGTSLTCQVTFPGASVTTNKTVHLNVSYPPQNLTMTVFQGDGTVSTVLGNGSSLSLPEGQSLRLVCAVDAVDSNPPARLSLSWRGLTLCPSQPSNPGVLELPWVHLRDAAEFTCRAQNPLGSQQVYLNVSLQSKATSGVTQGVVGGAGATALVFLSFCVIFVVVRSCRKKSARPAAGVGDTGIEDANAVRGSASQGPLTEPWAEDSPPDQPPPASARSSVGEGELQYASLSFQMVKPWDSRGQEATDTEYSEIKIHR

As for `CN(C)C(=O)N1CCc2c(nnn2C)C1COCc1ccccc1` (stereo unspecified), the Percent Effect in test [1] was -4.49%; in test [2] it was 21.3%; in test [3] it was -8.1%; in [4], -0.726%; in [5], 5.21%; in test [6], -42.1%. For the same compound, the Percent Effect in test [7] was 13.7%; in [8] it was -0.202%; in [9], 7.29%; in [10], 27.5%; in test [11], -6.92%.

With `O=C(NCCc1c[nH]cn1)c1ccc2c(c1)C(=O)N(C1CC1)C2=O`, the Percent Effect in [1] was -0.201%; in test [2] it was 1.33%; in [3], 5.05%; in [4] it was 2.3%; in test [5], -8.64%; in test [6], 0.176%. The Percent Effect in test [7] was 11.7%; in test [8], -8.34%; in test [9], 6.35%; in test [10], 7.69%; in [11], -4.66%.

Turning to `CCc1nc(CN(C)C2CCN(Cc3cnc(C)cn3)C2)no1` (stereo unspecified), the Percent Effect was 0.722% in [1]; 27.9% in test [2]; -1.25% in test [3]; -16.7% in [4]; 5.38% in [5]; -3.42% in test [6]. For the same compound, the Percent Effect was 15.5% in [7]; 26.6% in test [8]; 8.37% in test [9]; 21.5% in [10]; -17% in test [11].

As for `Cc1nn(C)c(N(C)C)c1CNCc1cccnc1`, the Percent Effect in test [1] was -5.22%; in [2], -2.7%; in test [3], -6.42%; in test [4] it was -9.25%; in test [5], -5.38%; in test [6] it was -1.74%. Also, the Percent Effect in test [7] is 12.4%; in test [8] it was -10.3%; in test [9] it was -4.3%; in [10] it was -6.17%; in test [11], -0.598%.

Take `Cc1cnc2c(S(=O)(=O)NCC3CCS(=O)(=O)C3)cccc2c1` (stereo unspecified): the Percent Effect in test [1] is -3.39%; in test [2], 21.1%; in test [3], -0.0656%; in test [4] it was -5%; in test [5], 6.26%; in [6], 3.24%. Besides, the Percent Effect is 16.8% in test [7]; 7.48% in test [8]; 7.39% in test [9]; 23.5% in test [10]; -10.9% in test [11].

Regarding `O=C(N1CCCO1)[C@@]12CCO[C@@H]1CCN(Cc1ccccc1)C2`, the Percent Effect is -2.49% in test [1]; 2.67% in [2]; -2.01% in test [3]; 8.06% in test [4]; -4.25% in test [5]; -22.8% in test [6]. The Percent Effect in test [7] was 6.67%; in test [8] it was 0.724%; in test [9] it was 4.17%; in test [10], 10%; in [11] it was -6.13%.

`CCN1CCOC(CNCc2ccccn2)C1` (stereo unspecified): the Percent Effect was -1.35% in test [1]; 0% in [2]; -15.7% in test [3]; 4.04% in [4]; 7.19% in [5]; 1.8% in test [6]. For the same compound, the Percent Effect in test [7] was -3.64%; in [8], -4.24%; in [9] it was 8.37%; in test [10], 16.1%; in test [11], -1.88%.

As to `CC(C)c1cc(NCC(O)CO)n2nccc2n1` (stereo unspecified), the Percent Effect in test [1] is -2.58%; in test [2], 8.11%; in [3], 0.503%; in test [4] it was 25.3%; in test [5], 3.48%; in test [6] it was 11.9%. In addition, the Percent Effect in [7] was 19.3%; in test [8], 9%; in test [9], 1.59%; in test [10], 12.2%; in test [11], -9.93%.

Consider `N#Cc1c(F)cccc1N1CCC(NS(=O)(=O)c2cccs2)CC1`, for which the Percent Effect in test [1] is 0.0864%; in [2], -11%; in [3] it was 24.6%; in [4] it was -2.85%; in test [5], -9.6%; in [6] it was -0.455%. Besides, the Percent Effect in [7] is 14%; in [8], 34.2%; in [9], -15.1%; in test [10] it was -20%; in [11], -4.33%.

As for `CN(C)C(=O)N1CCOCC2(CCN(c3ccccn3)C2)C1` (stereo unspecified), the Percent Effect in test [1] was -1.92%; in test [2], -2.7%; in test [3], -1.14%; in test [4], -5.57%; in [5] it was -2.64%; in test [6] it was 2.23%. The Percent Effect in test [7] is 9.19%; in [8], -4.16%; in test [9], 1.07%; in test [10], 1.24%; in test [11], -3.16%.

Consider `CC(C)C(Sc1nnnn1-c1ccccc1)C(=O)NCc1cccnc1` (stereo unspecified), for which the Percent Effect in test [1] was -3.59%; in test [2] it was 7.79%; in test [3], 1.33%; in [4] it was -5.13%; in test [5] it was -8.05%; in test [6] it was -1.42%. The Percent Effect in test [7] was 13%; in test [8], 17%; in test [9], 4.85%; in test [10] it was 9.76%; in [11], -8.86%.
